In PubChem BioAssay (EPA / NIEHS):
Results filed as inconclusive are left out. The source made the active and inactive calls. How the source made its calls: active means hit-call score of the fitted dose curve at least 0.9, where 1 is the maximum; inconclusive means response in the unintended direction; inactive means score below 0.9.

The compounds below were run against THRB (gene 7068) (UniProt P10828) (assay: TOX21_TRB_BLA_Antagonist_Followup_ratio: Tox21 Thyroid Hormone Receptor beta Antagonism Beta-lactamase (BLA) Follow-Up Assay, Ratio (AID 2283958)).
Source text: The GeneBLAzer TRb-UAS-bla HEK293T assay kit for human TRb (ThermoFisherScientific Catalog No. K1684) was used as a secondary assay for specificity (TRb-bla).This assay contained the ligand-binding domain (LBD) of the human TRb fused to the DNA-binding domain of GAL4 stably integrated in the GeneBLAzer UAS-bla HEK293Tcell line. The reporter gene, b-lactamase, is under the transcriptional control of a UAS that binds the GAL4 DNA-binding domain. A cell viability assay was run in parallel for these cells as well using the CellTiter-Glo viability assay kit.TOX21_TRB_BLA_Antagonist_Followup_ratio is an assay readout measuring reporter gene via receptor activity and designed using inducible reporter (beta lactamase induction) detected with GAL4 b-lactamase reporter gene. The signal is derived from the ratio of cleaved (ch2) to uncleaved (ch1) reporter gene substrate used as the measure of target activity.Data from the assay component TOX21_TRB_BLA_Antagonist_Followup_ratio was analyzed into 1 assay endpoint. This assay endpoint, TOX21_TRB_BLA_Antagonist_Followup_ratio, was analyzed in the positive analysis fitting direction relative to DMSO as the negative control and baseline of activity. Using a type of inducible reporter, loss-of-signal activity can be used to understand changes in the reporter gene as they relate to the gene THRB. Furthermore, this assay endpoint can be referred to as a primary readout, because this assay has produced multiple assay endpoints and this ratio serves a reporter gene function to understand target activity. To generalize the intended target to other relatable targets, this assay endpoint is annotated to the nuclear receptor intended target family, where the subfamily is non-steroidal.
Cell Media Required: Growth (90% DMEM/F-12, 10% Fetal Bovine Calf Serum, 100U/ml Penicillin, 100 ug/ml Streptomycin), Assay (10ng/mL sodium selenite, 10 ug/mL humanapo-transferrin, 10 uM ethanolamine, 10 ug/mL insulin, 500 ug/mL bovine serum albumin (BSA))Assay Protocol: TRb-bla cells were dispensed at 3,000 cells/well in 5 uL of the assay medium containing phenol red-free DMEM with 2% charcoal-stripped FBS in 1,536-well black-wall/clear-bottom plates using an FRD. After 5-h incubation at 37C/5% CO2 for cell attachment to the well bottom, 23nL of follow-up compounds dissolved in DMSO, 11 concentrations in triplicate, and the positive control (T3; agonist format) were transferred to the assay plates using a Pintool station. The assay plates were incubated at 37C/5% CO2 for 18h. One microliter LiveBLAzer FRET-B/G CCF4-AM substrate was added to each well using an FRD. After 2-h incubation at room temperature, the fluorescence intensity was measured using an Envision plate reader. Data were expressed as the ratio of 460:530nm. The cytotoxicity of the compounds was measured in the same plates by adding 4 uL of CellTiter-Glo reagent to each well and incubating the plates at room temperature for 30 min. The luminescence intensity was measured using a ViewLux plate reader.For the luciferase reporter gene assay, 5 uL/well (agonist format) and 4 uL/well (antagonist format) ONE-Glo reagent (Promega Corporation) was added using an FRD and after 30-min incubation at room temperature, the luminescence intensity was measured using a ViewLux plate reader. Data were expressed as relative fluorescence units (cell viability assay) and relative luminescence units (luciferase reporter assay).

THRB (gene 7068), sequence (P10828 whole entry, looked up, the tested form may be a part): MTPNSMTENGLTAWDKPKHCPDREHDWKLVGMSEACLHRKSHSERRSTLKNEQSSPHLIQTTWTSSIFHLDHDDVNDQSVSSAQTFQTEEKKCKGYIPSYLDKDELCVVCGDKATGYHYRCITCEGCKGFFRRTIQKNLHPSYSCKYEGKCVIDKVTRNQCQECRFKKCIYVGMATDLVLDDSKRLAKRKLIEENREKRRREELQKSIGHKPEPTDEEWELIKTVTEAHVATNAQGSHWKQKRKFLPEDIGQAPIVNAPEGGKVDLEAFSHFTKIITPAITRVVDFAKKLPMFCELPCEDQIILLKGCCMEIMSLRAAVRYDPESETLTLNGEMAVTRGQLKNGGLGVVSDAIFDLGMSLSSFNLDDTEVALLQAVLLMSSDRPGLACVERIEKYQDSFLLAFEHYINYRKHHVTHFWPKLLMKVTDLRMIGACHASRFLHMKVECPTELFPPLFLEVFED

Row | Compound | outcome | AC50
1 | C#C[C@]1(O)CC[C@H]2[C@@H]3CCC4=C(CCC(=O)C4)[C@H]3CC[C@@]21C | inactive | –
2 | O=c1[nH]c(=O)n([C@H]2C[C@H](O)[C@@H](CO)O2)cc1C(F)(F)F | inactive | –
3 | CCCCCCC[N+](CC)(CC)CCCCc1ccc(Cl)cc1 | inactive | –
4 | CC(=O)OCC(=O)[C@H]1CC[C@H]2[C@@H]3CCC4=CC(=O)CC[C@]4(C)[C@H]3CC[C@]12C | inactive | –
5 | CN1CCCC(CC2c3ccccc3Sc3ccccc32)C1 (stereo unspecified) | inactive | –
6 | Cc1nc2ccc(CN(C)c3ccc(C(=O)N[C@@H](CCC(=O)O)C(=O)O)s3)cc2c(=O)[nH]1 | inactive | –
7 | NNc1nnc(Cc2ccncc2)c2ccccc12 | inactive | –
8 | O=C1c2ccccc2-c2n[nH]c3cccc1c23 | inactive | –
9 | O=C(O)c1cccnc1Nc1cccc(C(F)(F)F)c1 | inactive | –
10 | CC(=O)O[C@@]12CO[C@@H]1C[C@H](O)[C@@]1(C)C(=O)[C@H](O)C3=C(C)[C@@H](OC(=O)[C@H](O)[C@@H](NC(=O)OC(C)(C)C)c4ccccc4)C[C@@](O)([C@@H](OC(=O)c4ccccc4)[C@H]21)C3(C)C | inactive | –
11 | COC(=O)Nc1nc2ccc(S(=O)c3ccccc3)cc2[nH]1 (stereo unspecified) | inactive | –
12 | C/C=C1/C(=O)C[C@H]2[C@@H]3CCC4=CC(=O)CC[C@]4(C)[C@H]3CC[C@]12C | inactive | –
13 | COc1cc(NCc2ccc3nc(N)nc(N)c3c2C)cc(OC)c1OC | inactive | –
14 | O=C1OC(OC(=O)c2cccnc2Nc2cccc(C(F)(F)F)c2)c2ccccc21 (stereo unspecified) | inactive | –
15 | COc1ccc2c(c1)N(C[C@H](C)CN(C)C)c1ccccc1S2 | inactive | –
16 | Cc1ccc(Nc2nccc(N(C)c3ccc4c(C)n(C)nc4c3)n2)cc1S(N)(=O)=O | – | 14.7 µM (active)
